Compounds without any hit were thinned out: in the full panel of roughly 79,000, 15% have a hit. The source made the active and inactive calls. No stated cut-off is given here; in the data, active means growth inhibition above about 70%; inactive means the rest.
assay: NCI Yeast Anticancer Drug Screen. Data for the rad50 strain (AID 155);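 further: 0% = growth of vehicle-only cultures of the same strain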; settings: S. cerevisiae rad50 strain growth inhibition; at 5.0 µM (retest, dose inferred, filed as 0.5); stronger effect = higher value
Procedure, shortened: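 Compounds were tested on a yeast strain with an engineered DNA damage repair alteration; the reported value is growth inhibition normalised to vehicle treatment.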

Compound	growth inhibition
C=C(CCC(C)C1CCC2(C)C3=C(CC(O)C12C)C1(C)CCC(O)C(C)(C)C1CC3)C(C)C(=O)O (centres undefined)	11% (inactive)
CC(=O)O[C@H]1CC[C@]2(C)C3=CC[C@]4(C)[C@@H](C(C)=O)CC[C@H]4[C@@]34C=C[C@]2(C1)C1C(=O)OC(=O)C14 (some centres undefined)	2% (inactive)
CCC1(c2ccc(N3C(=O)c4ccccc4C3=O)cc2)CCC(=O)NC1=O (centres undefined)	1% (inactive)
O=C(NNS(=O)(=O)c1ccccc1)Nc1ccccc1	-21% (inactive)
CCN(CC)CCNc1c(C)ccc2cccnc12	0% (inactive)
CCOC(=O)CCC(NC(=O)c1ccc(NC(OC)c2nc3cc(C(F)(F)F)ccc3nc2-c2ccccc2)cc1)C(=O)OCC (centres undefined)	88% (active)
CCCC(O)C[N+](=O)[O-] (centres undefined)	6% (inactive)
O=C(Nc1cccc(Br)c1)Oc1cccc2cccnc12	61% (inactive)
C=C1CC(C)(COc2ccc3c(C)c(C)c(=O)oc3c2C)OC1=O (centres undefined)	26% (inactive)
Cc1cc(Br)c(N2C3=C(CC4=C2CCCC4=O)C(=O)CCC3)c(Br)c1	17% (inactive)
CCN(CC)CC(O)CNc1ccc(C)c2sc3ccccc3c(=O)c12 (centres undefined)	12% (inactive)
COC1/C=C/OC2(C)Oc3c(C)c(O)c4c(c3C2=O)C(=O)C=C(NC(=O)/C(C)=C\C=C\C(C)C(OC=O)C(C)C(O)C(C)C(OC(C)=O)C1C)C4=O (centres undefined)	-15% (inactive)
OC(c1cc2ccccc2o1)c1cc2ccccc2s1 (centres undefined)	-4% (inactive)
Nc1nnc(-c2cc([N+](=O)[O-])cc([N+](=O)[O-])c2)o1	-16% (inactive)

From PubChem BioAssay (NCI)
